# Laboratory results taken from the supplement of paper PMC12636033.
# ± gives the standard deviation of the averaged measurements. In all, about 33,000 sequences were measured (“E-score (rank enrichment, -0.5 to 0.5)”: median about -0.0068, highest 2% from about 0.24 on). The sample holds the highest values, similar sequences and a random draw of the others, so the mix is not that of the screen.
# Test system: muMax20 (Max(13-93) K31hArg/K57hArg, M65Nle)
# Assay: PBM 8-mer E-score (E-score (rank enrichment, -0.5 to 0.5)); higher = stronger preferential binding
# Experimental: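 Protein binding microarray (universal PBM chip covering all 10-mers in fixed probe flanks) with chemically synthesized human Max(13-93) bHLH-LZ analogs (not full-length Max) bearing noncanonical residues (hArg, Tha, Aib, Nle at 65) and aromatic Cys staples. Read-out per 8-mer (and its reverse complement): E-score (rank-based enrichment, -0.5 to 0.5) and Z-score of median probe intensity.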
row,Sequence,PBM 8-mer E-score
1,ATGCCTCG,0.0473 ± 0.0097
2,ATCAAACA,0.29 ± 0.056
3,ACGGAATA,-0.0839 ± 0.0017
4,CAACTATA,0.108 ± 0.0066
5,CGAATTTC,0.0312 ± 0.1
6,CGCAACAA,0.257 ± 0.049
7,CTTTCAAA,0.267 ± 0.044
8,GTCGCGCA,-0.0658 ± 0.12
9,AAAAACCT,0.25 ± 0.024
10,CAGACACG,-0.0512 ± 0.046
11,TCACTACA,0.0656 ± 0.0014
12,TCAATACA,0.18862 ± 0.00013
13,CGATATTC,-0.032 ± 0.1
14,AGGTCTGA,-0.112 ± 0.11
15,GCCTCTCC,0.0347 ± 0.12
16,CATGTATA,0.228 ± 0.034
17,CTAGTGCA,0.0056 ± 0.097
18,TAATGCCA,0.142 ± 0.036
19,GTTACCTA,0.0231 ± 0.039
20,AATAGTAT,0.24 ± 0.012
21,CCACATGG,0.255 ± 0.11
22,TAAATGTA,0.285 ± 0.01
23,TAGTAACA,0.239 ± 0.066
24,ATCTGTAC,0.157 ± 0.1
25,AGCGGTGA,-0.233 ± 0.0025

row,Sequence,PBM 8-mer E-score
1,AATATGGT,0.095 ± 0.017
2,CTATAAAA,0.0172 ± 0.079
3,GAACAATA,0.0766 ± 0.03
4,ACGTGGCT,0.249 ± 0.1
5,ATGTGGCA,0.0287 ± 0.095
6,AGTGTCCC,-0.0112 ± 0.012
7,CACGCGAG,0.0936 ± 0.048
8,ACGGTCCT,-0.272 ± 0.044
9,GTTGTATA,0.249 ± 0.025
10,GACAAATC,0.0884 ± 0.12
11,CATTGATC,0.196 ± 0.028
12,ATAAAAAG,0.328 ± 0.066
13,ACTCCATC,-0.129 ± 0.053
14,AACGTGTC,0.145 ± 0.043
15,CGATGCAG,-0.0636 ± 0.022
16,GGAGCCCA,-0.156 ± 0.11
17,ATGTAAAG,0.244 ± 0.038
18,ATCCCCGG,-0.16 ± 0.024
19,AATACATT,0.158 ± 0.021
20,ATAAAGTC,0.239 ± 0.082
21,AGCTCCCC,-0.0268 ± 0.092
22,AAAAGTAC,0.184 ± 0.042
23,ATAAATAC,0.263 ± 0.071
24,ATGCTCAA,0.0249 ± 0.035
25,ACTACAAC,0.268 ± 0.024

row,Sequence,PBM 8-mer E-score
1,AATGAATT,0.238 ± 0.013
2,CCATGTAC,0.0415 ± 0.16
3,TATATAGA,0.0968 ± 0.19
4,CATATTTC,0.133 ± 0.0054
5,AAAGTAGA,0.0577 ± 0.0065
6,AGAATATG,0.227 ± 0.029
7,GTATAACA,0.228 ± 0.019
8,AAAGCGCA,0.0206 ± 0.012
9,CAATTTCG,0.0689 ± 0.083
10,TGTAATAA,0.189 ± 0.076
11,AAAAACCA,0.244 ± 0.0092
12,TATGGTAA,0.108 ± 0.0077
13,AACATACA,0.252 ± 0.0071
14,CATAATAC,0.26 ± 0.066
15,CCTTCGCG,-0.228 ± 0.019
16,ATCACGTG,0.445 ± 0.064
17,AATAAATC,0.0155 ± 0.081
18,AGGGGTAG,0.123 ± 0.011
19,CAGATATA,0.0469 ± 0.045
20,AAAAACCG,0.0778 ± 0.087
21,ATACAACA,0.254 ± 0.025
22,CCTCAGTA,-0.184 ± 0.019
23,ATATTGAG,0.0529 ± 0.069
24,GACAACAA,0.125 ± 0.046
25,AAACTATA,0.192 ± 0.05

row,Sequence,PBM 8-mer E-score
1,ATATTCAC,0.181 ± 0.12
2,CTACTTTA,0.0793 ± 0.013
3,CAGCCTGA,-0.0558 ± 0.092
4,ACTAGAGG,0.113 ± 0.047
5,ATAATACA,0.281 ± 0.027
6,AGCCTATA,0.25 ± 0.083
7,ACACGTGT,0.469 ± 0.029
8,GTAATAAC,0.156 ± 0.072
9,AATTAGTC,0.0746 ± 0.11
10,ACGTGCAC,0.334 ± 0.11
11,AATAAAGA,0.18 ± 0.015
12,CACGCGAC,0.245 ± 0.15
13,ACGCACGA,0.0808 ± 0.025
14,ACAAACGT,0.0903 ± 0.12
15,ATTAAGTA,0.24 ± 0.02
16,ACACATGC,0.22 ± 0.019
17,ACGTGCGC,0.241 ± 0.014
18,ACAATAAC,0.191 ± 0.0039
19,CTGTGAGC,-0.113 ± 0.058
20,ATACAGTC,0.0784 ± 0.094
21,CAAGCTGA,-0.175 ± 0.11
22,ATTACTAC,0.2513 ± 0.0025
23,TTATAAAA,0.235 ± 0.043
24,AAACAATA,0.234 ± 0.038
25,GCAAATCA,-0.0323 ± 0.096

row,Sequence,PBM 8-mer E-score
1,CCGTGCGC,-0.143 ± 0.07
2,AGATTGCT,-0.0246 ± 0.009
3,ACAGAGGG,-0.155 ± 0.0044
4,GTTAACAA,0.17 ± 0.0025
5,ATATATAT,0.155 ± 0.016
6,CCGTAGTC,-0.131 ± 0.045
7,CGCGTGAA,0.00405 ± 0.02
8,TAAGCTGA,0.0855 ± 0.056
9,CAAGAAAA,0.0576 ± 0.13
10,ACTATGCT,0.231 ± 0.07
11,CCGTGGCA,-0.149 ± 0.013
12,CTACGATA,0.082 ± 0.02
13,GCCCCTAC,0.00167 ± 0.035
14,ATGTATTG,0.251 ± 0.048
15,GTAAAACA,0.108 ± 0.0083
16,CTATAACC,0.0519 ± 0.0013
17,TACTGTGA,0.0496 ± 0.099
18,CATGGTCG,0.0286 ± 0.039
19,CCTTATTC,-0.029 ± 0.059
20,AAGACACT,0.186 ± 0.0044
21,ATAGTAAA,0.262 ± 0.012
22,GGGGCACA,0.0581 ± 0.01
23,CATGGCAC,0.0103 ± 0.037
24,ACAATAAG,0.21 ± 0.021
25,AACGTTGA,0.212 ± 0.038

row,Sequence,PBM 8-mer E-score
1,CTACTCGC,-0.176 ± 0.076
2,AAGATAGT,0.0344 ± 0.11
3,ATAATCAG,0.32 ± 0.072
4,CGAGTAAA,0.0289 ± 0.1
5,TAACGTGA,0.101 ± 0.052
6,GATAAAGA,0.195 ± 0.048
7,AACCCGCC,-0.0715 ± 0.029
8,AGATGGTG,-0.0739 ± 0.067
9,AGCCGTTG,-0.0362 ± 0.068
10,CCGTGCAA,-0.0343 ± 0.018
11,AATTACGC,0.0652 ± 0.043
12,AACACATT,0.0928 ± 0.081
13,GAACGGGC,-0.0738 ± 0.11
14,CGATGTGA,-0.012 ± 0.0036
15,ATTTGTCA,0.123 ± 0.0081
16,ATGCGCAC,-0.00186 ± 0.029
17,GTCTTAGA,-0.0878 ± 0.12
18,CACGTGAC,0.459 ± 0.038
19,CTAAGGTA,0.0373 ± 0.061
20,CCTTTACC,0.023 ± 0.2
21,ACCACGTG,0.477 ± 0.026
22,TACGGCAA,0.0936 ± 0.016
23,GACGCGTA,0.0707 ± 0.061
24,CATGTGCA,0.292 ± 0.063
25,ACTATAGT,0.243 ± 0.03

row,Sequence,PBM 8-mer E-score
1,CACTGCAC,-0.0231 ± 0.055
2,GGAACGAC,-0.0812 ± 0.036
3,AGCTCCTG,-0.171 ± 0.17
4,CTCTAACC,-0.0244 ± 0.061
5,ATTCTAGA,0.0758 ± 0.1
6,GATAATAC,0.204 ± 0.073
7,CATGTGAC,0.314 ± 0.075
8,AGATGTAT,0.177 ± 0.041
9,CGATATAC,0.0102 ± 0.0034
10,CGTAAATA,0.0359 ± 0.08
11,GAATTCCA,0.017 ± 0.13
12,ATGTTTAC,0.245 ± 0.073
13,CAATCACC,0.139 ± 0.013
14,AAAGCATA,0.249 ± 0.045
15,CAATCACA,0.122 ± 0.095
16,ACAATGCG,0.0438 ± 0.031
17,GACAATAA,0.216 ± 0.067
18,AATAAAAG,0.281 ± 0.011
19,AATGAAAT,0.0911 ± 0.04
20,AGCCGCCG,-0.192 ± 0.18
21,GATACATA,0.204 ± 0.044
22,AGATGTGG,-0.0064 ± 0.024
23,CGCGACCA,-0.136 ± 0.0046
24,ATCATGAT,0.289 ± 0.0047
25,AATTTATC,0.205 ± 0.02

row,Sequence,PBM 8-mer E-score
1,AGGTTAGG,0.0305 ± 0.073
2,CGGTCCTA,-0.17 ± 0.11
3,AATAGGTC,-0.0485 ± 0.14
4,CACACATA,0.12 ± 0.12
5,GTTTTCAA,0.258 ± 0.079
6,ACCACATC,-0.0454 ± 0.028
7,AATCAACA,0.256 ± 0.032
8,GATGCGTA,0.0917 ± 0.02
9,AGTAACAA,0.117 ± 0.048
10,ATGCTCGA,0.0908 ± 0.059
11,ATCGGTTA,-0.0224 ± 0.05
12,AGCACGTA,0.0788 ± 0.0046
13,AAACCCCG,0.193 ± 0.062
14,AGCCCAAG,-0.08 ± 0.11
15,CTTGTAAA,0.217 ± 0.015
16,ACAAAACG,0.187 ± 0.013
17,ACAGCGGA,-0.0346 ± 0.033
18,ATAAAGTA,0.228 ± 0.048
19,GCCCACCC,0.294 ± 0.07
20,GGCGGACA,-0.0909 ± 0.047
21,AACCTTCC,0.0123 ± 0.0059
22,ACAGCAGG,-0.0464 ± 0.034
23,CCTAAATA,0.123 ± 0.022
24,AACATAAT,0.31 ± 0.035
25,AAATATTA,0.27 ± 0.028

row,Sequence,PBM 8-mer E-score
1,AGTAACAT,0.289 ± 0.038
2,AAACATGG,0.178 ± 0.064
3,CAGACAGA,-0.0661 ± 0.06
4,AATACACA,0.308 ± 0.05
5,GACGTGCC,-0.0314 ± 0.077
6,GAATCAGA,-0.0136 ± 0.14
7,CGCTTCAC,-0.106 ± 0.011
8,AACGTGCC,-0.0196 ± 0.033
9,AACGTGTA,0.2 ± 0.026
10,AATAATCA,0.08847 ± 8.5e-05
11,CGCACGCG,0.171 ± 0.035
12,GTAACACA,0.26 ± 0.11
13,ACACATAG,-0.0133 ± 0.049
14,AATGATAA,0.11 ± 0.021
15,ATAAACGA,0.229 ± 0.033
16,TAATTTGA,0.0569 ± 0.0096
17,AACGGCCA,-0.0219 ± 0.0033
18,AAGTTCTC,-0.179 ± 0.0056
19,CACTAGGG,-0.0807 ± 0.033
20,AGTGCCTA,-0.109 ± 0.091
21,AGTATACC,0.077 ± 0.053
22,ACCAACAC,0.174 ± 0.0053
23,CGTACACG,0.212 ± 0.059
